From PubChem
Rows were chosen to be rich in hits. Some 3.7% of all compounds tested hit in one or more screens of this group.
UGM FP inh – M. tuberculosis UGM enzyme inhibitors, primary screen, biochemical, fluorescence polarization, single point. purified UGM, fluorescence polarization probe displacement. inhibition, % at 10 µM. 0.06% of 320,000 active. AID 504406, 2011; in the data active = inhibition above about 10%, passing the limit was not always enough; inconclusive = no clear call, values can overlap the other calls
Target sequence (P9WIQ1 whole entry, looked up): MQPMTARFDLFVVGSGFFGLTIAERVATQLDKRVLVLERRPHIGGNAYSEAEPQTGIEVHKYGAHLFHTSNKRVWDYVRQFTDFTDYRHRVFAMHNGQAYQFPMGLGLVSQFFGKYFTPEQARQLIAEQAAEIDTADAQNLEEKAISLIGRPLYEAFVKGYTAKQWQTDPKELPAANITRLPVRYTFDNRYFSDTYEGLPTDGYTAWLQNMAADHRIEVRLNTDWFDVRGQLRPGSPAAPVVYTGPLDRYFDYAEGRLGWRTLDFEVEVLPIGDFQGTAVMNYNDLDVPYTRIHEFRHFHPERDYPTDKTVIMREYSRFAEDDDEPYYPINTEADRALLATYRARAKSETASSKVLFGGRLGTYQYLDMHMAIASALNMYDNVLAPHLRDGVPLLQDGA
Mtb FBA inh – Mtb FBA enzyme inhibitors, primary screen, biochemical, fluorescence, strain H37Rv; Fructose-bisphosphate aldolase (Mycobacterium tuberculosis (strain ATCC 25618 / H37Rv)), …; AID 588726, 2011; 2.3% of 360,000 active; purified M. tuberculosis FBA, fluorescence read-out; inhibition, % at 1 µM; in the data active = inhibition above about 27%;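 note: 0% = vehicle and 100% = reference inhibitor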
Mtb betalactam – beta-lactam sensitization of Mtb H37Rv, H37Rv | M. tuberculosis H37Rv growth with meropenem, percent inhibition | inhibition, % at 25 µM | 0.27% of 330,000 active | AID 434955, 2010; call rule not given here;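 note: growth measured after seven days incubation then overnight dye step; 0% = bacteria only wells and 100% = bacteria with antibiotic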
Rv3671c protease – Rv3671c serine protease inhibitors, primary screen, biochemical, fluorescence polarization, M. tuberculosis H37Rv. inhibition, % at 5.96 µM. 0.048% of 320,000 active. AID 2606, 2010; in the data active = inhibition above about 38%;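 note: extracellular domain of Rv3671c used as enzyme; 0% = enzyme with DMSO and 100% = no enzyme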
GDH-TPI counter – GDH-TPI coupling enzyme inhibitors, primary screen, artefact control for M. tuberculosis FBA inhibitor project, biochemical, absorbance, full deck | GDH-TPI coupled enzyme counterscreen, NADH absorbance | inhibition, % at 4.8 µM | 1.2% of 360,000 active; in the data active = inhibition above about 30%;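 note: 0% = DMSO wells and 100% = wells lacking the enzyme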
FadD28 FP inh – inhibitors of FadD28 bisubstrate probe binding, primary screen, biochemical, fluorescence polarization, single point. Mycobacterium tuberculosis FadD28 fatty-acid-AMP ligase. inhibition, % at 12.5 µM. 0.22% of 360,000 active. AID 588549, 2011; in the data active = inhibition above about 8.5%, passing the limit was not always enough; inconclusive = no clear call, values can overlap the other calls
Active calls of the source: *; ? = inconclusive; . = no result shown; + = active, no number.

SMILES	UGM FP inh	Mtb FBA inh	Mtb betalactam	Rv3671c protease	GDH-TPI counter	FadD28 FP inh
COc1ccc(C2(C)NC(=O)N(CC(=O)Nc3ccc(-c4nc5ccc(C)cc5s4)cc3)C2=O)cc1 (configuration not stated)	-1	16	-8	-164	8	0
COc1ccc(/C=C/C(=O)Nc2cccc(S(=O)(=O)NC3=NCCCCC3)c2)cc1	-1	6	-3	-9	51*	0
O=C(NC1CCOC1=O)OCc1ccccc1 (configuration not stated)	.	3	.	.	7	-3
CCCCCC(=O)N1CCN(CCN=CC2=C(O)CC(c3ccc(OC)cc3)CC2=O)CC1 (configuration not stated)	-3	5	-2	-4	3	0
CNc1ncnc2c1ncn2[C@H]1CN(Cc2ccc(OC)cc2)C[C@@H](CO)O1	.	1	.	.	0	-1
CCN1CCN(Cc2c(O)ccc3c(=O)c(-c4ccccc4OC)coc23)CC1	0	119*	4	6	28	0
CCCCNC(=O)c1cc2c(=O)n3cccc(C)c3nc2n(Cc2ccncc2)c1=N	2	151*	-5	-8	-1	-1
COCCCn1c(C(=O)N2CC(C)OC(C)C2)cc2c(=O)n3ccccc3nc21 (configuration not stated)	0	+	-2	0	18	-2
COc1cccc(-c2nnc(NC(=O)c3ccco3)s2)c1	4	7	-2	2	41*	1
O=C(COC(=O)C(CO)NS(=O)(=O)c1ccc(Br)cc1)Nc1ccc2c(c1)OCCO2 (configuration not stated)	0	0	-3	9	3	-1
Cc1cc(C(=O)O)ccc1-c1ccc(/C=N/n2cnnc2)o1	2	6	2	.	50*	-4
O=C(NC1CCCN(Cc2ccc(Cl)cc2)C1)c1c(F)ccc(F)c1F (configuration not stated)	-2	2	3	0	9	-1
O=C(N/N=C/C=C/c1ccco1)c1ccncc1	1	4	99	6	24	0
CCc1ccc(CCC(=O)N2CCN(S(=O)(=O)c3ccc(Br)cc3)CC2)cc1	.	-2	.	.	3	0
COc1ccc(/C=C(\C#N)C(=O)NCC(c2ccc(F)cc2)N2CCOCC2)cc1 (configuration not stated)	0	-1	-5	-10	43*	-1
Cc1ccc(OCC(=O)N2CCOCC2)cc1C	-1	2	-13	-2	3	-2
NC1=NC(=O)/C(=C\c2cccs2)S1	2	-9	-8	3	48*	-3
CSc1ccc(NC(=O)Nc2ccc(C(=O)NCC(=O)O)cc2)cc1	0	-1	-1	.	7	11*
COc1ccc(CNC(=O)Nc2ccc3c(c2)c(=O)n(C)n3Cc2cc(C)cc(C)c2)cc1	.	168*	.	.	11	-2
COCC(C)NC(=O)C1CC(=O)N(CCc2ccc(F)cc2)C1 (configuration not stated)	.	3	.	.	12	0
COc1ccc(OC)c(N(CC(=O)NC2CCCC2)S(=O)(=O)c2ccc(OC)c(OC)c2)c1	1	5	?	-2	-4	0
CC(C)CNS(=O)(=O)c1ccc(S(=O)(=O)N2CCN(C3CCCC3)CC2)cc1	-1	0	1	-7	-1	-2
Cc1ccc(C)c(Oc2coc3cc(OCC(=O)Nc4ccccc4C(C)C)ccc3c2=O)c1	0	.	0	-22	.	.
CCOc1cc(C=C2C(=O)NC(=S)NC2=O)ccc1O	.	1	.	.	34*	2
O=C(CSc1nnc(NC(=O)c2ccc(F)cc2)s1)NC1CCCC1	0	-1	-6	9	2	.
SMILES	UGM FP inh	Mtb FBA inh	Mtb betalactam	Rv3671c protease	GDH-TPI counter	FadD28 FP inh
COc1ccc(-c2c3c(=O)n(C)c(=O)n(C)c3cn2-c2ccccc2)cc1	0	4	-9	9	8	0
COc1ccc(/C=C2\CCCc3c2nc2ccccc2c3C(=O)O)cc1OC	48*	.	-8	2	.	.
COc1ccc2nc(-c3ccccc3)cc(C(=O)N3CCC3)c2c1	-3	149*	4	-2	10	-5
Nc1[nH]c(N=NC(=O)c2ccc(F)cc2)c2ccccc12	-1	-2	-1	2	33*	-6
C(=N\Nc1nc2ccccc2s1)/c1ccco1	-2	-1	86	3	42*	0
c1cc(-c2ccc(CN3CCOCC3)cc2)n2ccnc2c1	.	+	.	.	8	-2
CC(=O)Nc1cccc(-c2cccc3nccn23)c1	.	159*	.	.	-3	-6
Cc1ccccc1Nc1nc(N)nc(COC(=O)/C=C/c2ccco2)n1	4	2	3	0	2	-2
COC(=O)c1ccc(COC(=O)C2CCN(S(=O)(=O)c3ccccc3C(=O)OC)CC2)cc1	-1	1	6	-4	4	-3
COc1cc(/C=C2/SC(=S)N(CC(=O)O)C2=O)ccc1OC(=O)c1cccs1	-3	-1	-3	-5	6	3
CN1C2=NCCN2C(=O)c2ccccc21	-1	2	-4	-6	12	0
Cc1ccc(C(=O)N/N=C/C=C/c2ccccc2)cc1	-1	1	95	3	31*	-3
O=C(NNC(=O)C1[C@H]2CCCC[C@@H]12)c1ccc(=O)oc1 (some centres not stated)	-1	14	-5	0	39*	1
CCOc1cc(/C=C2/SC(=O)N(CC(=O)N3CCc4ccccc4C3)C2=O)ccc1OCC(=O)O	-1	-2	44	1	34*	-5
CC(=O)OCC(=O)Nc1ccc(N=Nc2ccccc2)cc1	0	-9	4	10	37*	-3
CCOC(=O)CN(c1ccccc1)S(=O)(=O)c1ccc(F)cc1	1	-1	-1	-6	-1	-3
Cc1ccc(S(=O)(=O)CCC(=O)OCc2nnc(-c3ccc([N+](=O)[O-])cc3)o2)cc1	.	-1	.	.	-4	-2
COc1cc(NC(=O)c2ccc3c(c2)OCO3)ccc1NC(=O)c1ccco1	-1	0	-2	-3	42*	0
COc1ccc(-c2cc(CNc3nc(NC(C)C)nc4cc(-c5ccccc5)sc34)on2)cc1	.	0	.	.	13	-6
Oc1ccc(C=Nc2ccccc2-c2nc3ccccc3[nH]2)c(O)c1	1	166*	1	5	33*	-2
COc1ccc(C#Cc2c(-c3ccsc3)oc3ccc(N4CCOCC4)cc23)cc1	1	27	74	-2	33*	-1
COc1ncnc2c1ncn2CCCN1CCN(c2ncccn2)CC1	.	-2	.	.	4	-3
NC(=O)c1ccc(NCCc2ccco2)cc1	.	2	.	.	.	-1
